TDP1 cell noCPT – qHTS for Inhibitors of human tyrosyl-DNA phosphodiesterase 1 (TDP1): qHTS in cells in absence of CPT. DT40 Tdp1-/- hTDP1 cells, no CPT, ATP luminescence, 48 h. Potency, µM (highest dose often 46.2 µM), inactives show at the highest dose activity change, negative = growth inhibition, usual class: inhibitors. hit rate 15% among 420,000; note: potency is the fitted concentration of half-maximal effect; nearly all actives have a fitted effect of over 55% in size
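Chicken DT40 Tdp1-/- cells complemented with human TDP1, screened without camptothecin (DMSO vehicle only), 400 cells/well. Compounds pin-transferred, cells incubated at 37 °C for at least 48 hr. Growth read as ATP-dependent luminescence (CellTiter-Glo, 30 min at RT).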
TDP1 block – blocks human tyrosyl-DNA phosphodiesterase 1; recombinant TDP1, AlphaScreen DNA substrate cleavage; Q9NUW8; hit rate 0.28% among 350,000; Potency, µM (series often up to 130 µM), inactives show at the highest dose activity change, negative = inhibition, usual class: inhibitors; note: potency is the fitted concentration of half-maximal effect; nearly all actives have a fitted effect of over 40% in size
Target sequence (Q9NUW8 whole entry, looked up): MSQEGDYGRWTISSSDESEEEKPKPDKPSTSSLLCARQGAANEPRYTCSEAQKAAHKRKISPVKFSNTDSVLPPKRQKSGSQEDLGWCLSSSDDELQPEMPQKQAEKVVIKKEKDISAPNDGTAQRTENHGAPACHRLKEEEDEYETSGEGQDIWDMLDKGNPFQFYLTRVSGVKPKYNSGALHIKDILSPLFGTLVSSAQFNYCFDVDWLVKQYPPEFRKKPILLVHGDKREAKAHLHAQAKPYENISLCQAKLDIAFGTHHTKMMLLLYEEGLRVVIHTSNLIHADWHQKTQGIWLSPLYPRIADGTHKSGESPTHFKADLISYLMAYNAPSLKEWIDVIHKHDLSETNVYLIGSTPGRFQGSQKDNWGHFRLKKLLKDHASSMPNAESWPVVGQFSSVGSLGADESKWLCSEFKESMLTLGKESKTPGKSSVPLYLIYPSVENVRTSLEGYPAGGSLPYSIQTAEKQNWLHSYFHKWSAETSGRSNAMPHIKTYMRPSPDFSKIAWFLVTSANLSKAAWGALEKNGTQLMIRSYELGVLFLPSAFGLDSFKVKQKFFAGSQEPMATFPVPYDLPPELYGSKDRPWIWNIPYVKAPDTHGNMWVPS
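Recombinant E. coli-expressed Tdp1 (1 nM) preincubated with compound 15 min at RT, then 5'-biotin/3'-phosphotyrosine-FITC DNA substrate (15 nM) added for 5 min. AlphaScreen beads (10 ug/ml) added, 10 min RT; tyrosine-FITC cleavage read as signal loss.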
Giardia killer – Giardia lamblia killing; Giardia lamblia trophozoite viability; activity change, % at 7.66 µM, hits read low; hit rate 0.15% among 340,000; in the data active = activity change below about -80%; inconclusive = between about -30% and that limit;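 note: parasites exposed to compound for two days anaerobically before the ATP read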
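Viability, read as ATP luminescence: trophozoites at 100 cells/well, compound added, 48 hrs anaerobic at 37 deg C, then 15-30 min room-temperature development before reading.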
ELG1 DNA repair – blocks ELG1-dependent DNA repair in HEK293T cells. Potency, µM (top dose mostly 46.1 µM), inactives show top-dose activity change, negative = inhibition, actives largely listed as inhibitors. HEK293T ELG1-luciferase reporter, luminescence, 16 h; DNA damage induced by 5-fluorouridine. hit rate 2.3% among 330,000; note: potency is the fitted concentration of half-maximal effect; nearly all actives have a fitted effect of over 55% in size
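HEK293T cells expressing luciferase-tagged ELG1 (2,000/well) received 5-Fluorouridine plus compound or DMSO for 16 hr at 37 °C. Luciferase was read by ONE-Glo luminescence after 30 min at room temperature.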
IL1B secr inh – inhibitors of inflammasome signaling (IL-1 beta secretion) | THP-1 LPS/ATP IL-1B secretion, AlphaLISA, 16 h; stronger effect = lower value | activity change, % at 57.5 µM | hit rate 4.7% among 360,000 | AID 743279; in the data active = activity change below about -50%; inconclusive = mostly about -30% to -49%
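Secreted IL-1B measured by AlphaLISA bead assay after 16 h compound exposure of THP-1 cells; compounds (final up to 57.5 uM) added 1 h before LPS (250 ng/mL) and ATP (1.25 mM) stimulation; lower signal means less secretion.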
TDP1 cell CPT – DT40-hTDP1 cell growth loss with CPT | hit rate 12% among 420,000 | chicken DT40 Tdp1-/-;hTDP1 cells + 20 nM CPT, ATP luminescence, 48 h | AID 686979 | Potency, µM (series often up to 46.2 µM), for the others: at the top dose activity change, negative = growth inhibition, most hits filed as inhibitors; note: potency is the fitted concentration of half-maximal effect; nearly all actives have a fitted effect of over 55% in size
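Chicken DT40 Tdp1-/- cells stably complemented with human TDP1 were seeded at 400 cells/well in medium containing 20 nM camptothecin, exposed to pin-transferred compounds, and grown at 37 °C for at least 48 hr. Viability was read as ATP luminescence.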
* = called active by the depositor; ? = inconclusive; / = not tested or not shown; [ ] = another dose, or the depositor's remark. This is a sample that favours compounds with a hit; in the whole collection about 19% have one here. Unless noted, calls come from the whole dose curve; as a rule, active = well fitted curve in the direction sought with a large enough effect; inconclusive = small, poorly fitted or top-dose-only effect, or another doubt; inactive = no such curve, though single readings can be large; an effect the other way counts as inactive or inconclusive. % is set by controls: 0 for no effect and ±100 for the full control effect.

SMILES	TDP1 cell noCPT	TDP1 block	Giardia killer	ELG1 DNA repair	IL1B secr inh	TDP1 cell CPT
O=C(CN1CCCCC1)Nc1nc(-c2ccccc2)cs1	?	/	-4	?	-26	9%
CCOc1ccc(C2NC(=O)C(C#N)=C(S)N2c2ccc(C)cc2)cc1OC (centres undefined)	?	-1%	10	0%	-59*	?
O=C(CCCCCn1c(=O)c2sccc2n(Cc2ccccc2Cl)c1=O)NCc1ccc2c(c1)OCO2	-26%	7%	/	/	/	-22%
CC(C)c1ccc(NC(=O)Cc2c(C(=O)O)n(C)c3ccccc23)cc1	9%	/	3	11%	11	3%
Cc1cccc(NC(=S)N2CCC(c3nc4ccccc4o3)CC2)c1	29µM*	0%	-12	-2%	-6	?
CCc1ccc(NC(=O)C[n+]2cc(-c3ccc(C)cc3)n3c2CCC3)cc1	3.7µM*	2%	6	12µM*	?	2.3µM*
CN1CCN(C(=O)CSc2nc(-c3ccco3)cc(C(F)(F)F)n2)CC1	-26%	0%	4	19%	-10	14%
CC(=O)c1c(C)oc2ccc(NS(=O)(=O)c3cccs3)cc12	?	-5%	-9	?	0	?
Cc1cccc(NC(=O)COC(=O)c2ccccc2SCC(=O)N2CCCC2)c1	-26%	2%	-5	-2%	8	-5%
COc1cccc(CC(NC(C)=O)C(=O)NC2CCN(C(=O)Nc3ccc(C)cc3)CC2)c1 (centres undefined)	-15%	4%	5	6%	10	11%
CCOC(=O)C1=C(C)NC(=O)NC1c1ccc([N+](=O)[O-])o1 (centres undefined)	-27%	1%	?	24%	-8	?
CC1CC(C)CN(C(=O)CSC2=Nc3ccccc3C3=NC(Cc4c[nH]c5ccccc45)C(=O)N23)C1 (centres undefined)	16µM*	7%	-19	-18%	-13	?
NC1=C(Cl)C(=O)c2ccc(S(N)(=O)=O)cc2C1=O	0.46µM*	/	-6	/	-98*	0.41µM*
CCN(c1cccc(C)c1)S(=O)(=O)c1ccc(N2CCCCS2(=O)=O)cc1	23µM*	-2%	/	/	/	13µM*
COc1ccc(-c2csc(N(CCCN(C)C)C(=O)c3ccc(Br)cc3)n2)cc1	21µM*	/	6	9%	-76*	21µM*
COc1cc(C(=O)NC2CCCC(C)C2C)ccc1OCC(=O)N1CCOCC1 (centres undefined)	-4%	1%	23	3%	-14	-16%
O=C(COC(=O)c1cccs1)NCC1CCCCC1	1%	0%	0	7%	0	-3%
O=C(CNS(=O)(=O)c1ccc(Cl)c(C(F)(F)F)c1)NC1CCCCC1	-3%	1%	-5	13%	7	?
COc1ccc(/C=C/c2nc(C#N)c(N3CCC(C)CC3)o2)cc1OC	23µM*	2%	/	/	/	16µM*
CC(=O)N1CCCC(C)(C(=O)N(C)Cc2cccc3ccccc23)C1 (centres undefined)	?	/	/	/	63	23µM*
Cc1ccccc1C1CC(=O)Oc2cc(O)ccc21 (centres undefined)	-2%	2%[56.1 µM]	18	17%	48	5%
CN(C)CCCN(C(=O)c1ccc(S(=O)(=O)N(C)C2CCCCC2)cc1)c1nc2ccc(F)cc2s1	?	6%	-4	24%	-98*	16µM*
NC(=O)[C@H]1O[C@@H](O)[C@H](O)[C@@H](O)[C@@H]1O	-17%	/	/	/	/	-2%
Cc1ccc(C)c(NC(=S)N2CCN(S(C)(=O)=O)CC2)c1	14%	0%	-12	17%	16	-12%
Cc1ccc(-n2ncc3c(=O)n(CC(=O)NCc4ccco4)cnc32)cc1C	6.5µM*	5%	6	-3%	21	10µM*
SMILES	TDP1 cell noCPT	TDP1 block	Giardia killer	ELG1 DNA repair	IL1B secr inh	TDP1 cell CPT
COc1ccc(C(=O)c2sc(NC(C)C)nc2N)cc1OC	23µM*	4%	-1	?	-109*	?
COC(=O)c1ccc(NC(=O)CSc2nc3ccc(OC)cc3[nH]2)cc1	23µM*	/	/	/	/	23µM*
c1ccc2c(c1)[nH]c1c(N3CCCC3)ncnc12	5.2µM*	5%	-14	?	-6	5.8µM*
Cc1cc(Cl)ccc1NC(=O)CN(C)C1=NS(=O)(=O)c2ccccc21	2%	-2%[56.1 µM]	-10	-1%	12	-3%
N#C/C(=C(/O)COc1ccc(Br)cc1)c1nnc2n1CCCCC2	9%	4%	-5	6%	11	-5%
CC1=NN(c2ccccc2)C(=O)/C1=C\C=C\c1ccccc1	7.3µM*	11%	-15	18µM*	/	4.6µM*
Cc1nn(C2CC(O)C(O)C(CO)O2)c(=O)[nH]c1=O (centres undefined)	-6%	/	44	/	51	15%
COC(=O)C1=CN(c2cccc(Cl)c2)C=C(C(=O)OC)C1c1cccc(OC)c1	?	-9%	-24	?	?	?
COc1cccc(-c2nc(CSCC(=O)NCCc3ccc(Cl)cc3)c(C)o2)c1	?	7%	/	/	/	9.2µM*
COc1ccc(C(=O)NCCCCNC(=O)c2ccc(OC)c(OC)c2)cc1OC	4%	/	0	1%	-10	6%
Nc1ccc(Cl)c(S(=O)(=O)Nc2ccc(Cl)cc2)c1	-21%	4%	1	0%	-7	?

Screens from PubChem BioAssay.
